This assay can be described thus: HT29 colon tumor cell growth inhibition, primary screen, imaging, high content imaging, 24 h, CellTiter-Glo (AID 770).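 As to condensed nuclei: share of cells whose nuclear area falls below control median minus 1.5 SD.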 The settings on record: HT29 cell number by imaging, at 10 µM, stronger effect = higher value; for condensed nuclei: measured here: percent cells with condensed nuclei.
Setting [1] is: measured here: ATP CellTiter-Glo viability.

The whole screen tested about 3,300 compounds, of which fewer than 10 were called active.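 The calls were made as follows: active = growth inhibition above 90% in viable cell count at a single dose; inactive = growth inhibition below 90%.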 Only a sample is shown.

Regarding `COC(=O)CSc1nc(C)c(C(C)=O)cc1C#N`, the growth inhibition is 14.2% (inactive) and the condensed nuclei was found to be 4.87%. Moreover, the growth inhibition under setting [1] stood at -9.13%.

As for `CCOC(=O)C1CCCN(c2nc3ccccc3nc2C(C#N)C(=O)OCCOC)C1` (stereo unspecified), the growth inhibition is 49.2% (inactive) and the condensed nuclei amounted to 9.83%. The growth inhibition under setting [1] is 70%.

In the case of `CC12CN3CC(C)(CN(C1)C3c1ccc(Cl)cc1Cl)C2O` (stereo unspecified), the growth inhibition was 15% (inactive) and the condensed nuclei is 2.07%. Further, the growth inhibition under setting [1] was 0.64%.

For the molecule `Cn1c(SCC(=O)N2CCOCC2)nnc1-c1ccc(Cl)cc1Cl`, the growth inhibition was 30.4% (inactive) and the condensed nuclei came out at 2.99%. For the same molecule, the growth inhibition under setting [1] was -11.5%.

As for `CCN(CC)CCCn1c(C)cc2c(c1=O)C(c1ccccc1)C(C#N)=C(N)O2` (stereo unspecified), the growth inhibition is 3.77% (inactive) and the condensed nuclei came to 3.21%. In addition, the growth inhibition under setting [1] is -0.04%.

As for `O=C(NCCN1CCCCC1)c1ccc(=O)oc1`, the growth inhibition was -6.93% (inactive) and the condensed nuclei was determined as 2.43%. The growth inhibition under setting [1] was -12.9%.

`CCN(CC)c1ccc2cc(-c3nnc(-c4ccncc4)o3)c(=O)oc2c1`: the growth inhibition is 100% (active) and the condensed nuclei is 2.72%. Further, the growth inhibition under setting [1] stood at -9.78%.

In the case of `CN1CCc2c(n(CC(O)CN3C(=O)c4ccccc4S3(=O)=O)c3ccccc23)C1=O` (stereo unspecified), the growth inhibition is 3.96% (inactive) and the condensed nuclei is 8.09%. Moreover, the growth inhibition under setting [1] was -10.2%.

As to `O=C(O)CCc1cc(I)c(Oc2ccc(O)c(I)c2)c(I)c1`, the growth inhibition is 4.78% (inactive) and the condensed nuclei turned out to be 4.44%. For the same molecule, the growth inhibition under setting [1] is 3.12%.

Regarding `Cn1c(NCC(O)c2ccccc2)nc2c1c(=O)n(Cc1ccc(Cl)c(Cl)c1)c(=O)n2C` (stereo unspecified), the growth inhibition was 46.1% (inactive) and the condensed nuclei came to 1.95%. Besides, the growth inhibition under setting [1] was 22.7%.

Regarding `Cc1ccc(C2C(C(=O)c3cc4ccccc4o3)=C(O)C(=O)N2CCN(C)C)o1` (stereo unspecified), the growth inhibition was -17.9% (inactive) and the condensed nuclei was 2.37%. Besides, the growth inhibition under setting [1] worked out at -1.01%.

Turning to `O=C(NCc1ccccc1)c1ccc(=O)[nH]n1`, the growth inhibition is -5.75% (inactive) and the condensed nuclei is 3.79%. Also, the growth inhibition under setting [1] was -8.23%.

Take `CCOc1ccc(/C(O)=C2/C(=O)C(=O)N(CCN(CC)CC)C2c2ccco2)cc1` (stereo unspecified): the growth inhibition is -44.4% (inactive) and the condensed nuclei amounted to 3.46%. In addition, the growth inhibition under setting [1] is -11.1%.

On to `Cc1ccc2[nH]c3c(N4CCCCCC4)ncnc3c2c1`, for which the growth inhibition is 74.2% (inactive) and the condensed nuclei worked out at 5.98%. For the same molecule, the growth inhibition under setting [1] is 38.6%.

`CC(C)CSc1nc(N2CCOCC2)c2c(c1C#N)CC(C)(C)SC2`: the growth inhibition is -12.2% (inactive) and the condensed nuclei stood at 2.93%. The growth inhibition under setting [1] is 13.9%.

`CN(C)C(=O)COn1c(SCC(=O)N(C)C)nc2ccccc2c1=O`: the growth inhibition was 100% (active) and the condensed nuclei is 7.94%. The growth inhibition under setting [1] was -74.5%.

With `CN1CC(=O)Nc2ccc(F)cc2C1=O`, the growth inhibition is 2.67% (inactive) and the condensed nuclei stood at 13.9%. Also, the growth inhibition under setting [1] is -9.28%.

Consider `Cc1ccc(N(CN2C(=O)NC(C)(C)C2=O)CN2C(=O)NC(C)(C)C2=O)cc1`, for which the growth inhibition is 24.1% (inactive) and the condensed nuclei amounted to 3.39%. Further, the growth inhibition under setting [1] came out at -7.36%.

As to `COc1ccc(C=NCCC2(O)CC(C)N(C)CC2C)cc1` (stereo unspecified), the growth inhibition was 22.1% (inactive) and the condensed nuclei was found to be 3.27%. In addition, the growth inhibition under setting [1] is -0.31%.

`COc1ccc(CNC(=O)[C@H](C)NC(=O)C2CCN(S(=O)(=O)c3ccc(C)cc3)CC2)cc1`: the growth inhibition was -1% (inactive) and the condensed nuclei came to 4.4%. Besides, the growth inhibition under setting [1] is -14.3%.

As for `C=CCc1c(C)nc(SCCC)[nH]c1=O`, the growth inhibition is -39.5% (inactive) and the condensed nuclei worked out at 4.83%. Moreover, under setting [1], the growth inhibition worked out at 9.14%.

For `CC1(C)Cc2c(sc3c4nnnn4c4nnnn4c23)CO1`, the growth inhibition was 6.59% (inactive) and the condensed nuclei turned out to be 2.72%. Also, the growth inhibition under setting [1] is -3.55%.

Consider `Cc1ccc(C(=O)C2=C(O)C(=O)N(CCN3CCOCC3)C2c2ccccn2)o1` (stereo unspecified), for which the growth inhibition is 20.8% (inactive) and the condensed nuclei is 4.96%. For the same molecule, under setting [1], the growth inhibition came to 0.76%.

With `COc1cccc(CNc2ncc(Br)cc2Br)c1O`, the growth inhibition is 28.4% (inactive) and the condensed nuclei was 8.79%. Besides, the growth inhibition under setting [1] was 3.03%.

Regarding `Cc1cc(C)n(-c2ncnc3sc(C)c(C)c23)n1`, the growth inhibition is -10.3% (inactive) and the condensed nuclei was determined as 1.35%. Also, the growth inhibition under setting [1] is 2.85%.

For the molecule `CC(=O)N1CC=C2C(C#N)=C(N)C(C#N)(C#N)[C@H](c3ccoc3)[C@H]2C1`, the growth inhibition was 6.78% (inactive) and the condensed nuclei came out at 3.16%. Also, the growth inhibition under setting [1] is -12.8%.

For `CCCOc1ccc(C2NC(=O)NC2=O)cc1` (stereo unspecified), the growth inhibition was 10.6% (inactive) and the condensed nuclei is 16%. Under setting [1], the growth inhibition was -11.9%.

In the case of `CC1(C)Cc2c(c(-c3ccccc3Cl)[nH]c(=O)c2C#N)CO1`, the growth inhibition was -42.2% (inactive) and the condensed nuclei was 1.85%. Further, the growth inhibition under setting [1] was -17.5%.

Consider `Cc1ccc(N2C(=O)CC(Cn3nc(C)cc3C)C2=O)cc1` (stereo unspecified), for which the growth inhibition was 5.93% (inactive) and the condensed nuclei is 4%. Under setting [1], the growth inhibition is -3.3%.

`CCc1cc(=O)oc2c(CN3CCN(C)CC3)c(O)c(Cl)cc12`: the growth inhibition is 52.2% (inactive) and the condensed nuclei came to 4.11%. Further, under setting [1], the growth inhibition was -8.76%.

Regarding `CC(C)CC(C(=O)O)C(C)CC(=O)Nc1ccn(-c2ccccc2)n1` (stereo unspecified), the growth inhibition is 23.8% (inactive) and the condensed nuclei is 6.12%. Further, the growth inhibition under setting [1] is -0.54%.

For `Cc1cccc(C)c1OCC(O)CNS(=O)(=O)c1ccccc1C(=O)N1CCOCC1` (stereo unspecified), the growth inhibition is -11.9% (inactive) and the condensed nuclei was determined as 3.46%. Also, under setting [1], the growth inhibition was -0.31%.

Regarding `CCCCCCSC1=C(C#N)C(c2ccccc2)CC(=O)N1` (stereo unspecified), the growth inhibition is -14.4% (inactive) and the condensed nuclei is 3.36%. Moreover, the growth inhibition under setting [1] was -7.19%.

For the molecule `CC(C)OC(=O)CC1=NC(=O)CS1`, the growth inhibition was -22% (inactive) and the condensed nuclei was 3.69%. Also, under setting [1], the growth inhibition is -8.97%.

Turning to `CC(C)c1ccc(O)c(N)c1`, the growth inhibition was -26.1% (inactive) and the condensed nuclei is 5.48%. For the same molecule, the growth inhibition under setting [1] is 2.95%.

As for `CCN(CC)c1ccc(C2Nc3cccc4cccc(c34)N2)c(O)c1`, the growth inhibition was 39.6% (inactive) and the condensed nuclei was 9.18%. The growth inhibition under setting [1] is 11.2%.

As for `COc1ccc(OC)c(N=C(C)C2=C(O)COC2=O)c1`, the growth inhibition was 23.1% (inactive) and the condensed nuclei worked out at 1.86%. Besides, under setting [1], the growth inhibition turned out to be 7.81%.

Source of the values: PubChem BioAssay AID770 (SRMLSC, 2007).
